The record followed here is the supplement of paper PMC8387472.

± gives the standard deviation of the averaged measurements.

The test system of the test is mESC LDLR-Dup GFP reporter (SpCas9 MH-deletion repair). Briefly: fraction of GFP+ cells relative to DMSO control (fold change); higher = more MH-deletion repair to in-frame LDLR (or more editing). To be noted: 2 µM; 7 days post-transfection.
As to `CSc1nc2cc(Cl)c(Oc3cccc(Cl)c3Cl)cc2[nH]1` [Triclabendazole], the “fraction of GFP+ cells” value is 1.67 ± 0.26. `COc1cc(Cc2cnc(N)nc2N)cc(OC)c1OC` [Trimethoprim]: the “fraction of GFP+ cells” value is 0.773 ± 0.079. To `CC(=O)c1cc([N+](=O)[O-])c(Sc2cccc(Cl)c2Cl)s1` belongs 0.919 ± 0.038. Take `CCCCCCCCCC(=O)N[C@@H](Cc1c[nH]c2ccccc12)C(=O)N[C@H](CC(N)=O)C(=O)N[C@@H](CC(=O)O)C(=O)N[C@@H]1C(=O)NCC(=O)N[C@@H](CCCN)C(=O)N[C@@H](CC(=O)O)C(=O)N[C@H](C)C(=O)N[C@@H](CC(=O)O)C(=O)NCC(=O)N[C@H](CO)C(=O)N[C@@H]([C@H](C)CC(=O)O)C(=O)N[C@@H](CC(=O)c2ccccc2N)C(=O)O[C@@H]1C` [Daptomycin]: the “fraction of GFP+ cells” value was 1.25 ± 0.27. For `Cc1nc2c(O)cccc2c(=O)[nH]1`, the “fraction of GFP+ cells” value came out at 0.926 ± 0.11. For the compound `C[C@H](Oc1cc(-c2cnn(C3CCNCC3)c2)cnc1N)c1c(Cl)ccc(F)c1Cl` [(S)-crizotinib], the “fraction of GFP+ cells” value amounted to 0.94 ± 0.18. Consider `Cn1cc(/C=C/C(=O)c2cccc(F)c2)cc1/C=C/C(=O)NO`, for which the “fraction of GFP+ cells” value was found to be 0.876 ± 0.1. As for `CC(C)(Oc1ccc(CCNC(=O)c2ccc(Cl)cc2)cc1)C(=O)O` [Bezafibrate], the “fraction of GFP+ cells” value came to 1.52 ± 0.58. To `CN(C)c1nc(N(C)C)nc(N(C)C)n1` [Altretamine] belongs 1.41 ± 0.41; to `C[C@@H]1COCCN1c1cc(C2([S@](C)(=N)=O)CC2)nc(-c2cc[nH]c3nccc2-3)n1`, 0.429 ± 0.24; to `O=c1[nH]c(=O)n(C2CC(O)C(CO)O2)cc1Br` (configuration not stated) [Bromodeoxyuridine (BrdU)], 1.79 ± 0.2. On to `CC1=C(C(=O)Nc2cc3cn[nH]c3cc2F)C(c2ccc(C(F)(F)F)cc2)CC(=O)N1` (configuration not stated), for which the “fraction of GFP+ cells” value amounted to 1.27 ± 0.48.
